Laboratory results published in PubChem BioAssay (NCI).
The panel holds about 83,000 compounds, 20% with a hit somewhere; the sample as a whole holds those more often.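 Each cell line was grown in a 96-well plate and treated with one concentration of compound for 48 hours. Values below 10 were considered active.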 Unmarked numbers belong to inactive results. Activity calls are given as the source filed them.

Key:
Assay in all cases: NCI-60 one-dose screen, 48 h (100 = growth as untreated, 0 = no growth, -100 = all killed)
Conditions in all cases: 10 µM unless noted
DU-145 prostate = system: DU-145 prostate
K-562 leukemia = system: K-562 leukemia
MALME-3M melanoma = system: MALME-3M melanoma
MDA-MB-231 breast = system: MDA-MB-231 breast
RXF 393 renal = system: RXF 393 renal
SF-268 CNS = system: SF-268 CNS
SF-295 CNS = system: SF-295 CNS
SF-539 CNS = system: SF-539 CNS
UACC-257 melanoma = system: UACC-257 melanoma
HCT-15 colon = system: HCT-15 colon
HT29 colon = system: HT29 colon
SNB-75 CNS = system: SNB-75 CNS
SNB-19 CNS = system: SNB-19 CNS
U251 CNS = system: U251 CNS
PC-3 prostate = system: PC-3 prostate
SK-MEL-5 melanoma = system: SK-MEL-5 melanoma
UACC-62 melanoma = system: UACC-62 melanoma
LOX IMVI melanoma = system: LOX IMVI melanoma
SK-MEL-28 melanoma = system: SK-MEL-28 melanoma
M14 melanoma = system: M14 melanoma

| Compound | growth (DU-145 prostate) | growth (K-562 leukemia) | growth (MALME-3M melanoma) | growth (MDA-MB-231 breast) | growth (RXF 393 renal) | growth (SF-268 CNS) | growth (SF-295 CNS) | growth (SF-539 CNS) | growth (UACC-257 melanoma) | growth (HCT-15 colon) [%] | growth (HT29 colon) | growth (SNB-75 CNS) | growth (SNB-19 CNS) | growth (U251 CNS) | growth (PC-3 prostate) | growth (SK-MEL-5 melanoma) | growth (UACC-62 melanoma) | growth (LOX IMVI melanoma) | growth (SK-MEL-28 melanoma) | growth (M14 melanoma) |
| --- | --- | --- | --- | --- | --- | --- | --- | --- | --- | --- | --- | --- | --- | --- | --- | --- | --- | --- | --- | --- |
| COc1ccc(S(=O)(=O)c2ccc(C(N)=O)cc2)cc1NC(=O)c1[nH]c(C)c2c1CCCCC2=O | 82.9% | 46.5% | 70.2% | 28.9% | 68.6% | 74.2% | 49.9% | 48.7% | 63.2% | 99.6 | 32.6% | -13.8% (active) | 60.2% | 38.6% | 68% | 48.5% | 17% | 32% | 67.5% | – |
| COC(=O)c1c2c(c(C)[n+]([O-])c1C)C(=O)C(NCc1ccc(O)cc1)=CC2=O | -69.2% (active) | 6.74% (active) | -98.5% (active) | -10.3% (active) | -4.53% (active) | -9.31% (active) | -9.04% (active) | -59.7% (active) | -62.4% (active) | – | 3.68% (active) | -29.5% (active) | -28.5% (active) | -0.0674% (active) | – | -99.7% (active) | -73.8% (active) | -89.6% (active) | -3.61% (active) | -76.5% (active) |
| CCC(=O)Nc1nnc(Cc2ccc(OC)c(OC)c2)s1 | -49.6% (active) | 2.4% (active) | -46.3% (active) | 1.66% (active) | -32.9% (active) | -14% (active) | -78.7% (active) | -74.1% (active) | -26.3% (active) | – | -46.9% (active) | -83.3% (active) | 2.39% (active) | -52.9% (active) | 9.29% (active) | 46.6% | -3.8% (active) | 15.6% | -97.7% (active) | 22.7% |
| CCCCC(=O)N/N=C/c1cc(I)cc(I)c1O | 51% | 32.1% | 75.8% | 57% | 74.6% | 43.1% | 41.2% | 28.8% | 41.8% | – | 56.2% | 62.8% | 62.9% | – | 47% | 78.9% | 38.8% | 38.9% | 58.8% | 56.4% |
| C[C@@H](Oc1cc(-c2cnn(C3CC4(CCCNC4)C3)c2)cnc1N)c1c(Cl)ccc(F)c1Cl (some centres not stated) | 36.7% | 0.205% (active) | -64.7% (active) | 2.82% (active) | -9.61% (active) | 23% | 14.4% | 11.2% | -87.2% (active) | – | -47.7% (active) | 10.3% | 72.3% | 29.5% | 15.6% | – | 14.3% | -73% (active) | -67.2% (active) | -59.5% (active) |
| O=C(c1ccc2ncc(-c3nc(NC4CC4)ncc3F)n2c1)N1CCOCC1 | 11.3% | 73.6% | 71.2% | 49.8% | -48.7% (active) | 1.39% (active) | 19.6% | -0.925% (active) | 46.1% | 23.8 | 26.4% | -21.6% (active) | 45.8% | 28.6% | 52.6% | -51.8% (active) | 16.9% | -0.283% (active) | 45.4% | – |
| CN1CCN(C)c2cncc(Br)c2C1=O | 114% | 102% | 99.3% | 106% | 105% | 102% | -85% (active) | 109% | 90.3% | 105 | 107% | 101% | 106% | 106% | 103% | 101% | 105% | 102% | 110% | – |
| COc1cccc(C2CC(=O)Nc3cc4c(cc32)CCC4)c1OC (configuration not stated) | 51.9% | 14.1% | 55.7% | 60.3% | 57% | 66.2% | 29% | 60.7% | 71.7% | – | 9.41% (active) | 35.3% | 80.8% | 42.4% | 69.3% | – | 52.1% | 59.6% | 68.9% | 25.5% |
| CC1CCCCN1S(=O)(=O)c1ccc(CN=C=S)cc1 (configuration not stated) | 63.8% | 9.18% (active) | 87.1% | 51.1% | 51.9% | 91.1% | 99.6% | 78.3% | 79.9% | – | 50.5% | 69.3% | 77.9% | 68.8% | 74.4% | 91.5% | 84.5% | 3.54% (active) | 88.5% | 42% |
| Nc1cc(Br)c(-c2nnc(CCC(=O)c3nc4ccccc4[nH]3)o2)c(Br)c1 | 103% | 27% | 58.7% | 76.7% | 92.6% | 88.2% | 66.3% | 93.9% | 90.7% | – | – | 58.9% | 85.5% | 68.2% | 74.9% | 47.7% | 55.6% | 44.7% | 65.4% | 79.8% |
| COc1cc(/C=C/C(=O)C2=C(/C=C/c3ccc(O)c(OC)c3)NC(=O)NC2c2ccc(O)c(OC)c2)ccc1O (configuration not stated) | 111% | 87% | 117% | 67.7% | 97.1% | 93.5% | 93.1% | 87% | 85.6% | – | 54.1% | 65.8% | 96.5% | 86.3% | 76.7% | – | 94.2% | 98.7% | 103% | 94% |
| C[C@@H](Oc1cc(-c2cnn(C3CC4(CNC4)C3)c2)cnc1N)c1c(Cl)ccc(F)c1Cl | 46.6% | 5.12% (active) | 48.5% | 37.9% | 21.7% | 39.6% | 24.5% | 28.9% | 8.56% (active) | – | -11.9% (active) | 25.1% | – | 61.8% | 24.7% | – | 53% | 11.5% | 58.9% | 30.2% |
| NC(=O)c1nc2c([nH]c1=O)CCCC2 | 108% | 92.2% | 101% | 118% | 97.6% | 101% | 103% | 96.6% | 109% | 102 | – | 89.6% | – | 106% | – | – | 106% | 99.1% | 103% | 122% |
| COc1ccc(S(=O)(=O)ON=C2C=C(C)C(=O)C(C)=C2)cc1 | 101% | 48.7% | 102% | 62.5% | 81.6% | 92.6% | 93% | 94% | 98.6% | – | 93.3% | 69.1% | 113% | 94.4% | 86% | 98.2% | 91.2% | 62% | 96.8% | 99.9% |
| CCN1CCN(c2nc3ccccc3c3c(=O)c4cc(F)ccc4sc23)CC1 | 66.4% | 10.2% | 90.9% | 51.8% | 47.3% | 53.7% | 93.2% | 86% | 78.7% | 48.2 | 28% | 39.7% | – | 46.5% | 78% | 82.8% | 44.1% | 60.9% | 78.2% | – |
| COc1cc(-c2nc(SC(C)C)nc(Nc3ccccc3C)c2C#N)cc(OC)c1OC | 113% | 98.6% | 104% | 102% | 120% | 106% | 102% | 103% | 113% | – | 109% | 108% | 100% | 108% | 104% | 102% | 97.2% | 102% | 107% | 104% |
